# In PubChem BioAssay (NCATS):
# Values joined by “and” are separate entries in the source; they are usually repeats but may differ in a detail not shown here. Equal entries are not always repeated. Results filed as inconclusive are left out. Entries that show only a call come without a potency. Active and inactive are the calls of the source. Unless noted, the call rests on the fitted dose curve; in most records, active means well fitted curve in the direction sought with a large enough effect; inconclusive means small, poorly fitted or top-dose-only effect, or another doubt; inactive means no such curve, though single readings can be large; an effect the other way counts as inactive or inconclusive.
# Experiments:
# [1] = biological target: Alpha-galactosidase A (Homo sapiens) (UniProt P06280); assay: Counterscreen for Glucocerebrosidase Inhibitors: qHTS Assay for Human alpha-Galactosidase at pH 4.5 (AID 992)
# Chain of Alpha-galactosidase A (Homo sapiens) (P06280 whole entry, looked up): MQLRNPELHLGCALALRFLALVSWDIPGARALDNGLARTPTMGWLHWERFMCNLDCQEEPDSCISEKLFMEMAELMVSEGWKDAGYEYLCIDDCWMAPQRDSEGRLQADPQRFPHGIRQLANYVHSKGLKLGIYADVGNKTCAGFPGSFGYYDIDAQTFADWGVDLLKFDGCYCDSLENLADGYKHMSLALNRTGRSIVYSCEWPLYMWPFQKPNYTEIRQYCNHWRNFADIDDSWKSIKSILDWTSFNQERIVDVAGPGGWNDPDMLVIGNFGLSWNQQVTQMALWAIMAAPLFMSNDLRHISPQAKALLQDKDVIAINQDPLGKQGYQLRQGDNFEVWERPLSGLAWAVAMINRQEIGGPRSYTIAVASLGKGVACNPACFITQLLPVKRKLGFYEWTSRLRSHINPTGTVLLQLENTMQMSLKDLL
# In short: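 Quantitative HTS: compounds tested from 0.7 nM up to 77 uM against 2 nM enzyme with 80 uM 4-MU alpha-D-galactopyranoside. The 20 min room-temperature reaction is stopped with 1M NaOH/1M glycine, pH 10.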
# [2] = biological target: alpha-glucosidase (Oryza sativa, rice) (UniProt Q653V4); assay: Counterscreen for Glucocerebrosidase Inhibitors: qHTS Assay for Rice alpha-Glucosidase at pH 5.0 (AID 997)
# In short: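 Rice alpha-glucosidase (4 nM final) with 400 uM 4-methylumbelliferyl-alpha-D-glucopyranoside in citrate buffer pH 5.0, 20 min at room temperature, stopped at pH 10; fluorescence 365/440 nm, compounds 0.7 nM–77 uM, AC50 from Hill fits.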
# [3] = Validation of Assay for Modulators of Lamin A Splicing (AID 1459; active means well fitted curve in the direction sought with a large enough effect in the signal ratio; the % refers to the signal ratio;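 further: cells exposed to compound for two days before reading; ratio rise marks activators and ratio drop marks inhibitors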)
# In short: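 Splicing correction is reported by an EGFP-containing lamin A minigene in stably transfected S3 HeLa cells, while DsRed2 controls for viability and nonspecific signal. Cells are exposed to compounds for 48 hrs before the GFP over RFP ratio is taken.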
# [4] = biological target: DNA repair nuclease/redox regulator APEX1 (Homo sapiens) (UniProt P27695); assay: qHTS Validation Assay for Inhibitors of the Human Apurinic/apyrimidinic Endonuclease 1 (APE1) (AID 1705; further: potency means the concentration at half of the fitted maximal effect;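 on activity change, negative = inhibition: TAMRA fluorescence gain over two minutes as APE1 cuts a quenched THF abasic duplex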)
# Chain of DNA repair nuclease/redox regulator APEX1 (Homo sapiens) (P27695 whole entry, looked up): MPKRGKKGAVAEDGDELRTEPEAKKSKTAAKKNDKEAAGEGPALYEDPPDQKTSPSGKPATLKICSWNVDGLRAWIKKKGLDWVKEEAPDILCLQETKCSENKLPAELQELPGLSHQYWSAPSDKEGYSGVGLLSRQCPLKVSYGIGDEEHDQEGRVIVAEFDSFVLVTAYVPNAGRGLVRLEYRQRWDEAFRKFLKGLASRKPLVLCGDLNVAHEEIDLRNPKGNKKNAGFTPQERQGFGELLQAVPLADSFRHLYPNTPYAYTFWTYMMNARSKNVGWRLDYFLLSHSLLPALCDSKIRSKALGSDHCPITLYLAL
# In short: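 Endonuclease activity of human APE1 is followed as dequenching when the enzyme incises a tetrahydrofuran abasic site in a short duplex labelled 5'-TAMRA/3'-BHQ-2 (50 nM final), after 15 min enzyme–compound preincubation at room temperature.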
# [5] = qHTS Assay for Lipid Storage Modulators (AID 1519; calls by dose curve); details: Drosophila S3 cells, BODIPY lipid droplet/cell ratio, laser cytometry, cells loaded with oleic acid
# In short: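 Cells seeded at 5,000 per well were treated with compounds over a concentration series and loaded with oleic acid (400 uM, as added). Lipid droplet fluorescence (488 nm excitation, 500-530 nm channel) was read by laser-scanning cytometry and normalized to 20 uM Triacsin C.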
# [6] = measured here: cell count channel max response
# [7] = measured here: lipid channel max response
structure (smiles),measurement,setting,value
COC(=O)c1c(C)[nH]c(C)c1C(=O)c1ccccc1Cc1ccccc1,outcome,[1],inactive
same,outcome,[2],inactive
same,outcome,[3],inactive
same,Potency,[4],inactive
NO,outcome,[1],inactive
same,outcome,[2],inactive
same,outcome,[3],inactive
COc1cc(C(O)CO)ccc1OS(=O)(=O)O (stereo unspecified),outcome,[3],inactive
same,Potency,[4],inactive
CC(C(=O)O)c1ccc(C(=O)c2cccs2)cc1 (stereo unspecified),"activity change, negative = inhibition",[5]; at 57.5 µM (top of the series),15.6% (inactive)
same,max response,[5]; [6],8.76%
same,max response,[5]; [7],31%
CCCn1c(=O)c2[nH]c(-c3ccc(OCC(=O)NCCN)cc3)nc2n(CCC)c1=O,outcome,[1],inactive
same,outcome,[2],inactive
same,outcome,[3],inactive
same,Potency,[4],inactive
CN[C@H](CC(C)C)C(=O)N[C@H]1C(=O)N[C@@H](CC(N)=O)C(=O)N[C@H]2C(=O)N[C@H]3C(=O)N[C@H](C(=O)N[C@H](C(=O)O)c4cc(O)cc(O)c4-c4cc3ccc4O)[C@H](O)c3ccc(c(Cl)c3)Oc3cc2cc(c3O[C@@H]2O[C@H](CO)[C@@H](O)[C@H](O)[C@H]2O[C@H]2C[C@](C)(N)[C@H](O)[C@H](C)O2)Oc2ccc(cc2Cl)[C@H]1O,outcome,[3],inactive
same,Potency,[4],inactive
O=C(O)[C@@H]1C[C@H](C(=O)O)N1,outcome,[3],inactive
same,Potency,[4],inactive
Nc1cc(-c2ccncc2)c[nH]c1=O,"activity change, negative = inhibition",[5]; at 25.7 µM (top of the series),3.03% (inactive)
same,max response,[5]; [6],5.25%
same,max response,[5]; [7],9.64%
N=C(N)SCCc1ccc(CCSC(=N)N)cc1,outcome,[1],inactive
same,outcome,[2],inactive
same,outcome,[3],inactive
same,Potency,[4],inactive
NCCNC(=O)c1ncsc1-c1cccc(F)c1,outcome,[1],inactive
same,outcome,[2],inactive
same,outcome,[3],inactive
same,Potency,[4],inactive
O=C(/C=C/c1ccc(O)c(O)c1)OCCc1ccccc1,"activity change, negative = inhibition",[5]; at 57.5 µM (top of the series),-2.35% (inactive) and -20.7% (inactive)
same,max response,[5]; [6],-15.3% and -76.7%
same,max response,[5]; [7],-17.2% and -81.3%
same,Potency,[4],inactive
COc1ccc(NC(=O)/C=C/c2ccc(Cl)cc2)cc1,Potency,[4],inactive
CCCCCCCCCCCCCCCCCC(=O)OC(CC(=O)O)C[N+](C)(C)C (stereo unspecified),Potency,[4],inactive
CCCCCCCCCCCCCCCC(=O)OC(CC(=O)O)C[N+](C)(C)C (stereo unspecified),"activity change, negative = inhibition",[5]; at 57.5 µM (top of the series),-1.01% (inactive)
same,max response,[5]; [6],29%
same,max response,[5]; [7],25.7%
same,Potency,[4],inactive
Cc1c(N)c(=O)n(-c2ccccc2)n1C,"activity change, negative = inhibition",[5]; at 25.7 µM (top of the series),-0.255% (inactive)
same,"activity change, negative = inhibition",[5]; at 57.5 µM (top of the series),3.79% (inactive)
same,max response,[5]; [6],3.27% and 4.31%
same,max response,[5]; [7],6.06% and 9.92%
CO/N=C(\C(=O)N[C@@H]1C(=O)N2C(C(=O)O)=C(COC(C)=O)CS[C@H]12)c1csc(N)n1 (stereo in doubt),Potency,[4],2.24 µM (active)
CN1CCc2cccc3c2C1Cc1ccc(O)c(O)c1-3 (stereo unspecified),Potency,[4],inactive
CC(C)NC[C@H](O)COc1cccc2[nH]ccc12,outcome,[1],inactive
same,outcome,[2],inactive
same,"activity change, negative = inhibition",[5]; at 57.5 µM (top of the series),1.59% (inactive)
same,max response,[5]; [6],-1.16%
same,max response,[5]; [7],-1.16%
same,Potency,[4],inactive
CC(COc1ccc(/C=C/c2ccccc2)cc1)[N+](C)(C)C (stereo unspecified),Potency,[4],inactive
CN(C)c1ccc(/C=C2\C(=O)Nc3ccccc32)cc1,"activity change, negative = inhibition",[5]; at 57.5 µM (top of the series),0.655% (inactive)
same,max response,[5]; [6],-28.2%
same,max response,[5]; [7],-23.7%
same,Potency,[4],inactive
N[C@H](CCCP(=O)(O)O)C(=O)O,outcome,[1],inactive
same,outcome,[2],inactive
same,"activity change, negative = inhibition",[5]; at 57.5 µM (top of the series),2.93% (inactive) and -1.99% (inactive)
same,max response,[5]; [6],-9.86% and -13.3%
same,max response,[5]; [7],-5.72% and -16.1%
CCCCCCCCCCCCCCCC(=O)NCC(COP(=O)([O-])OCC[N+](C)(C)C)OCC (stereo unspecified),"activity change, negative = inhibition",[5]; at 57.5 µM (top of the series),-0.558% (inactive)
same,max response,[5]; [6],-22.8%
same,max response,[5]; [7],-25%
same,Potency,[4],inactive
O=C(O)CCCC[C@@H]1CCSS1,Potency,[4],inactive
C#CCN1C(C)=C(C(=O)OC)C(c2cccc([N+](=O)[O-])c2)C(C(=O)OCC)=C1C (stereo unspecified),Potency,[4],inactive
CCCN(CC1CC1)c1nc(C)nc(Nc2c(Cl)cc(Cl)cc2Cl)c1Cl,outcome,[1],inactive
same,outcome,[2],inactive
same,"activity change, negative = inhibition",[5]; at 57.5 µM (top of the series),-0.101% (inactive)
same,max response,[5]; [6],-15.8%
same,max response,[5]; [7],-15.8%
same,Potency,[4],inactive
C[C@@H](CN1CCC(Cc2ccccc2)CC1)[C@@H](O)c1ccc(O)cc1,"activity change, negative = inhibition",[5]; at 57.5 µM (top of the series),0.466% (inactive)
same,max response,[5]; [6],15.4%
same,max response,[5]; [7],14.5%
same,Potency,[4],inactive
C=C[C@@H]1CN2CC[C@@H]1C[C@H]2[C@H](O)c1ccnc2ccc(OC)cc12,Potency,[4],inactive
CCN1/C(=C/C(C)=O)Sc2ccc(OC)cc21,outcome,[1],inactive
same,outcome,[2],inactive
same,"activity change, negative = inhibition",[5]; at 57.5 µM (top of the series),0.847% (inactive)
same,max response,[5]; [6],-21.8%
same,max response,[5]; [7],-21.7%
same,Potency,[4],inactive
